# High-throughput results: PubChem, National Center for Advancing Translational Sciences (NCATS)
# RORgamma inh: ROR gamma (mouse) transcription inhibition | P51450 | actives 5.4% (n = 310,000) | Potency, µM (series often up to 53.6 µM), without a hit: top-dose activity change, negative = inhibition, usual class: inhibitors | Drosophila S2 Gal4-RORgamma UAS-luciferase reporter, 20 h | AID 2551; also: % is scaled to controls: 0 for no effect and ±100 for the full control effect; nearly all actives have a fitted effect of over 60% in size
# Target sequence (P51450 whole entry, looked up, the tested form may be a part): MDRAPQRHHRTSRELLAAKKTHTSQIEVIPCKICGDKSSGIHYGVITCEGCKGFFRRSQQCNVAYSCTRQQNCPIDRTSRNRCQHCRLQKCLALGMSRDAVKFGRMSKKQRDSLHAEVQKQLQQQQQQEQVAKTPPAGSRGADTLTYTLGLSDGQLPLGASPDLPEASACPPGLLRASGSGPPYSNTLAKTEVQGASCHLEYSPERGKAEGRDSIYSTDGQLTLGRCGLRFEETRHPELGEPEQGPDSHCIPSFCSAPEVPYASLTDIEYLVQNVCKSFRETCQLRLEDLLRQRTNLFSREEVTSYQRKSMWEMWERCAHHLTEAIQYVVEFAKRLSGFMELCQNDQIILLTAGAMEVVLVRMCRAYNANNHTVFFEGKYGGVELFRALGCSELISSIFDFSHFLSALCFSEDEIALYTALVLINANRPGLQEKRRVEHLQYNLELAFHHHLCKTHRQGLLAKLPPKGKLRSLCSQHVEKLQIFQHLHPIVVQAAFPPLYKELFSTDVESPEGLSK
#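 Stable Schneider cell line, Gal4 DNA-binding domain fused to ROR gamma, UAS-luciferase. Cmpd 1 hr RT → CuSO4 700 uM final → 20 hr RT → luciferase reagent 10 min → luminescence.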
# GLP1R cytotox: cytotoxicity counter-screen for GLP-1 receptor inverse agonists; Potency, µM (doses to about 38.3 µM), without a hit: at the top dose activity change, negative = inhibition, hits mostly inhibitors; actives 0.13% (n = 410,000); AID 624418; HEK293 cAMP-luciferase reporter cells, luminescence, 24 h;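 also: loss of luciferase light is scored as toxicity; % is scaled to controls: 0 for no effect and ±100 for the full control effect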
#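 To flag toxic compounds, the library was rerun on cells for 24 hr at 37 deg C and 5% CO2. Viability-linked luminescence was captured 12 min after adding luciferase detection reagent.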
# GLP1R inv ag: GLP-1 receptor (human) inverse agonism | AID 624417 | Potency, µM (doses to about 38.3 µM), for inactives: top-dose activity change, negative = inhibition, most hits filed as inhibitors | HEK293 GLP-1R CRE-luciferase, luminescence, 24 h; GLP-1R form is constitutively active | P43220 | actives 1.6% (n = 410,000); also: % is scaled to controls: 0 for no effect and ±100 for the full control effect; nearly all actives have a fitted effect of over 55% in size
#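 Using stably transfected HEK293 (constitutively active GLP-1R, cAMP-luciferase reporter), compounds were incubated 24 hr and luciferase measured by luminescence.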
# GLP-1R agonist: agonists of human GLP-1 receptor. HEK293 GLP-1R CRE-luciferase, luminescence, 4-6 h; cells express a hypersensitive GLP-1R form. Potency, µM (doses to about 45.6 µM), for the others: at the top dose activation, actives largely listed as activators. actives 0.007% (n = 380,000); also: % of control where 0% means no effect
# VP16 counter: Gal4-VP16 reporter inhibition counter-screen. AID 2546. Potency, µM (top dose mostly 53.6 µM), without a hit: at the highest dose activity, negative = inhibition, most hits filed as inhibitors. actives 3.5% (n = 310,000). Drosophila S2 Gal4-VP16 UAS-luciferase, luminescence, 20 h;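 also: Gal4-VP16 expression switched on by copper sulfate through the metallothionein promoter; % is scaled to controls: 0 for no effect and ±100 for the full control effect; nearly all actives have a fitted effect of over 50% in size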
# Active calls of the source: *; ? = inconclusive; nt = not tested or not shown; [ ] = dose if it differs, or a comment. Compounds with a hit are over-represented: about 5.9% of the library has one in this group of screens. Calls follow the shape of the dose curve; as a rule, active = well fitted curve in the direction sought with a large enough effect; inconclusive = small, poorly fitted or top-dose-only effect, or another doubt; inactive = no such curve, though single readings can be large; an effect the other way counts as inactive or inconclusive. Potency is read from the fitted curve at half-maximal effect.
SMILES,RORgamma inh,GLP1R cytotox,GLP1R inv ag,GLP-1R agonist,VP16 counter
CC(C)OC(=O)c1sc2nc(-c3ccccc3)ccc2c1N,7.1µM*,180%,?,-21%,?
CS(=O)(=O)N1CCC2(CC1)CN(Cc1ccc(C#N)cc1)C2,-1%,nt,nt,nt,7%
Nc1nc(=S)[nH]c2c1C1(CCCC1)Cc1ccccc1-2,6.3µM*,30%,?,-5%,8.9µM*
CSCC[C@H](NC(=O)[C@H](Cc1c[nH]c2ccccc12)NC(=O)CCNC(=O)OC(C)(C)C)C(=O)N[C@@H](CC(=O)O)C(=O)N[C@@H](Cc1ccccc1)C(N)=O,0%,nt,nt,nt,-8%
COc1ccc(-c2oc3ccccc3c(=O)c2O)cc1OC,6.3µM*,nt,nt,nt,?
C/C=C1/C2C=C(C)CC1(N)c1ccc(=O)[nH]c1C2 (centres undefined),5%,nt,nt,nt,-3%
CC(C)CC(=O)NC(=S)Nc1nc(-c2ccc(Cl)cc2)cs1,8.9µM*,3%,11%,-7%,?
Cn1nc([N+](=O)[O-])nc1Sc1nnc(-c2ccccc2)o1,?,?,5.6µM*,-3%,?
Cc1cc(C)n(CCNC(=O)c2cc(COc3ccc4ncccc4c3)on2)n1,?,-19%,-10%,4%,?
Cc1ccc2oc(-c3cccc(NC(=S)NC(=O)/C=C/c4ccco4)c3)nc2c1,3.5µM*,?,?,-21%,10µM*
CN(C)c1ccc(-c2ccc3ncnc(N(C)Cc4ccco4)c3c2)cc1,4%,nt,nt,nt,7%
CS(=O)(=O)c1cccc(C(=O)Nc2nnc(C3=COCCO3)o2)c1,nt,17%,3%,-4%,nt
CC1(C)S/C(=N/N=C/c2cccs2)NC1=O,0.79µM*,-9%,2%,23%,5µM*
On1c2c(c3c4nonc4ccc31)CCCC2,?,nt,nt,nt,22µM*
O=C(c1cc(-c2ccc(O)cc2)on1)N1CCCCCC1,-2%,2%,-27%,19%,2%
O=C(c1nc(-c2ccc(Cl)cc2)n2c1CCCCC2)N1CCN(c2ccccc2F)CC1,nt,-13%,?,nt,nt
Cn1nc(-c2ccc(Cl)cc2)c2cc(C(=O)N3CCN(c4ccccn4)CC3)sc21,18%,9%,3%,6%,13µM*
CCCN(CC(=O)Nc1cc(C)on1)CC(=O)Nc1ccccc1C,nt,-2%,14%,0%,nt
O=[N+]([O-])c1ccc(/C=C/c2ccc3cccc([N+](=O)[O-])c3n2)cc1,?,-16%,2%,5%,-27%
CC(C)(C)c1ccc2c(c1)C(=O)c1ccccc1C2=O,43%,-9%,18%,27%,-21%
CCCC[C@@H]1C[C@H]1C(NS(=O)(=O)c1cccc2cccnc12)c1ccc(-c2ccccc2)cc1 (some centres undefined),-9%,nt,nt,nt,-6%
CC(=O)OC[C@@H]1O[C@@H](O/N=C2/C[C@@H](O)[C@@H](O)[C@@H]3[C@H]4C(=O)N(c5ccc(F)cc5F)C(=O)[C@@H]4CC[C@@H]23)[C@H](OC(C)=O)[C@H](OC(C)=O)[C@@H]1OC(C)=O,-3%[10 µM],nt,nt,nt,-4%[10 µM]
CC(C)C[C@H](NC(=O)[C@H](CC(C)C)NC(=O)[C@@H](Cc1c[nH]c2ccccc12)NC(=O)[C@H](Cc1ccccc1)NC(=O)[C@@H](Cc1c[nH]c2ccccc12)NC(=O)[C@H](CCC(N)=O)NC(=O)[C@H](CCC(N)=O)NC(=O)[C@@H]1CCCN1C(=O)[C@H](CCCCN)NC(=O)[C@@H]1CCCN1C(=O)[C@@H](CCCNC(=N)N)NC(=O)[C@@H]1CCCN1C(=O)CNC(=O)[C@H](CC(C)C)NC(=O)[C@H](CC(C)C)NC(=O)[C@H](Cc1ccc(O)cc1)NC(=O)CNC(=O)[C@H](C)NC(=O)[C@H](CO)NC(=O)[C@H](CC(N)=O)NC(=O)[C@H](CC(C)C)NC(=O)[C@@H](NC(=O)[C@H](Cc1c[nH]c2ccccc12)NC(=O)CN)[C@@H](C)O)C(N)=O,9%,nt,nt,nt,-9%
CCOc1c(Cl)cc(CNCc2ccccn2)cc1OC,-15%,-13%,1%,0%,3%
Cc1nn2c([nH]c(=O)c3ccccc32)c1C=O,4.5µM*,-1%,4%,-17%,11µM*
CCC(C)NC(=O)c1ccc2nc(CCc3ccccc3)oc2c1 (centres undefined),nt,8%,1%,nt,nt
N#Cc1c(N)nc(SCc2ccccc2)c(C#N)c1-c1ccco1,?,-6%,?,17%,7.9µM*
COc1ccccc1OCC(=O)Nc1ccncc1,44%,10%,14%,9%,-6%
O=C(NC(=S)N(CC1CCC1)CC1CCCO1)c1cccc([N+](=O)[O-])c1 (centres undefined),56µM*,-21%,-18%,-2%,0.28µM*
